Assay results as given in PubChem BioAssay AID463173 (ICCB-Longwood Screening Facility, Harvard Medical School, 2010).
Out of some 52,000 compounds screened, about 1,700 (3.3%) were called active. Rule as the data show it: active = survival mostly below about 52% (no sharp cut-off); inactive = mostly above about 56%. For the sample, actives were picked, then their nearest neighbours and some compounds at random.

test system: Wild type; assay: growth inhibition of S. aureus wild type versus tarO mutant, primary screen, teichoic acid synthesis inhibitors, RN4220, OD600 (AID 463173); conditions: S. aureus RN4220 wild type/DeltatarO growth, OD600, 18 h, active compounds read low, screened at 18.75 µg/mL (by protocol)

| Compound | survival |
| --- | --- |
| COc1cc2c(cc1NC(=O)COc1cc(C)cc(C)c1)oc1ccccc12 | 75% (inactive) |
| COc1cc(-c2ccno2)ccc1S(=O)(=O)N1CCN(c2cccc(Cl)c2)CC1 | -3% (active) |
| CC(C)(C)c1ccc(C(=O)N2CCCC(c3nc4c(nnn4Cc4cccc(F)c4)c(=O)[nH]3)C2)cc1 (centres undefined) | 17% (inactive) |
| CCOc1ccc(C(=O)Nc2cc(-c3nc4ccccc4s3)ccc2OC)cc1 | 163% (inactive) |
| Cc1cccc(NC(=O)c2cc3c(C)nn(-c4ccccc4)c3s2)c1 | -2% (active) |
| Cc1cccc(CCNC(=O)Cn2ncc3c(=O)oc4ccccc4c32)c1 | 76% (inactive) |
| Cc1ccc2oc(-c3cc(NC(=O)Cc4ccccc4)ccc3Cl)nc2c1 | 70% (inactive) |
| Nc1ccc(N2CCOCC2)c(N)c1 | 113% (inactive) |
| CCOc1ccc(N(CC)C(=O)CCc2nc(-c3ccccc3F)no2)cc1 | 39% (inactive) |
| CCOc1ccc(C(CC(=O)Nc2cc(C)c(Cl)cc2OC)N2Cc3ccccc3C2=O)cc1OC (centres undefined) | 65% (inactive) |
| COc1ccc(CNC(=O)c2nc(S(=O)(=O)Cc3ccccc3)ncc2Cl)cc1 | 34% (inactive) |
| CCOC(=O)c1ccc(N2C(=O)c3n[nH]c(C)c3C2c2cccc(Br)c2)cc1 (centres undefined) | 3% (active) |
| CCc1cccc(C)c1NC(=O)CN1CCCN(Cc2ccccc2Cl)S1(=O)=O | 14% (active) |
| CCS(=O)(=O)c1ccccc1C(=O)N(Cc1cccnc1)c1nc2cc(C)c(C)cc2s1 | 118% (inactive) |
| CCN1CCC(N(Cc2ccc3c(c2)OCO3)C(=O)Nc2cccc(C)c2C)CC1 | 83% (inactive) |
| COc1ccc2c(c1)CCc1c(C(=O)Nc3c(C)nn(Cc4ccc(C)cc4)c3C)noc1-2 | 16% (active) |
| CC(C)CCNC(=O)c1ccc2c(c1)N(Cc1cccc(Cl)c1)C(=O)c1ccccc1S2 | 70% (inactive) |
| Cc1nn(CC(=O)NCCc2ccc(Cl)cc2)c(=O)c2cc3cc(F)ccc3n12 | 74% (inactive) |
| Cc1ccc(N(O)C(=O)Nc2ccccc2)cc1 | 119% (inactive) |
| FC(F)(F)c1cccc(Nc2nc3nonc3nc2Nc2ccc(Cl)cc2)c1 | -3% (active) |
| Cc1cccc(NC(=O)Cn2c(=O)sc3ccccc32)c1 | 119% (inactive) |
| Cc1cc(C)nc(Nc2nc3ccccc3s2)n1 | 109% (inactive) |
| CCOC(=O)CC(NC(=O)CCc1c(C)nc2cc(-c3ccccc3)nn2c1C)c1ccc(C)cc1 (centres undefined) | 128% (inactive) |
| Cc1ccc(NC(=O)c2cc(S(=O)(=O)NCCC3=CCCCC3)ccc2F)cc1F | 82% (inactive) |
| Cn1c(-c2ccc3c(c2)OCO3)cnc1NCc1cc(Cl)ccc1O | 112% (inactive) |
| COc1ccc(-c2noc(-c3ccc(NCCc4ccccc4)c([N+](=O)[O-])c3)n2)cc1 | 84% (inactive) |

| Compound | survival |
| --- | --- |
| CCC(Sc1ncnc2sc3c(c12)CCCC3)C(=O)OCC(C)C (centres undefined) | -3% (active) |
| COc1ccc(NC(=O)N(Cc2ccco2)C2CCN(C(C)=O)CC2)c(OC)c1 | 85% (inactive) |
| CCc1ccc(CNc2ncnc3onc(-c4ccc(Cl)cc4)c23)cc1 | 48% (inactive) |
| Cc1ccc(Cl)cc1N1CCN(CCCNC(=O)c2ccc3nc(N4CCCCC4)sc3c2)CC1 | 45% (inactive) |
| CCOC(=O)c1cnc2ccc(OC)cc2c1Nc1ccc(OCc2ccccc2Cl)cc1 | 6% (active) |
| Cc1ccc(C2Nc3cc(C)c(C)cc3-n3c(-c4ccccc4)c4c(=O)n(C)c(=O)n(C)c4c32)o1 (centres undefined) | 77% (inactive) |
| COC(=O)c1sc(-c2ccccc2)cc1NC(=O)c1cccc(F)c1 | 87% (inactive) |
| CSc1ccc(CCNC(=O)c2csc3c2CCCCC3)cc1 | 69% (inactive) |
| CCOc1ccccc1NC(=O)CN1c2ccccc2S(=O)(=O)c2ccccc21 | 10% (active) |
| COc1ccc(Cn2c(=O)c3ccccc3n3c(-c4cccc(OC)c4OC)nnc23)cc1 | 87% (inactive) |
| CCOC(=O)c1cnc2ccc(OCC)cc2c1Nc1cc(Cl)c(OC)cc1OC | 60% (inactive) |
| O=C(NCC(c1cccnc1)N1CCN(Cc2ccccc2)CC1)C(=O)Nc1cccc(F)c1 (centres undefined) | 114% (inactive) |
| COc1ccc(C2C=C(c3ccccc3)Nc3nc(NS(=O)(=O)c4ccc(C)cc4)nn32)cc1 (centres undefined) | 66% (inactive) |
| CCCCN(C)C(=O)Cn1c(SCC(=O)Nc2ccc(C)c(C)c2)nc2ccccc21 | 14% (active) |
| CC(=O)Nc1cccc(C(=O)NCc2ccc3c(c2)CCN3C(=O)c2ccccc2)c1 | 63% (inactive) |
| CC(=O)c1ccc(N2CCN(S(=O)(=O)c3ccc(-c4cc(C(F)(F)F)on4)s3)CC2)cc1 | 72% (inactive) |
| O=C(CCN1CCCCC1)c1ccccc1 | 92% (inactive) |
| COc1ccc(C(=O)/C=C/c2cn(CC(O)CN(CC(C)C)CC(C)C)c3ccccc23)cc1 (centres undefined) | 44% (inactive) |
| Cc1ccc(-c2nc3ncccc3o2)cc1NC(=O)c1ccc(-c2ccc(Cl)cc2)o1 | 73% (inactive) |
| Cc1ccc(CNC(=O)c2cc(Sc3ccc(F)cc3F)nc3ccccc23)cc1 | 94% (inactive) |
| Cc1ccc2nc(NC(=O)CSc3nccn3Cc3ccc(Cl)cc3)sc2c1 | 72% (inactive) |
| Cc1ccc(Sc2ccc(N3CCCC(C(=O)Nc4ccc(Cl)cc4)C3)nn2)cc1 (centres undefined) | 71% (inactive) |
| CCSc1nsc(NC(=O)Nc2cccc(OC)c2)n1 | 95% (inactive) |
| Cc1c(Cl)cccc1NC(=O)CSc1nc(=O)n(Cc2ccco2)c2c1CCC2 | 120% (inactive) |
| CCOc1ccc(NC(=O)c2ccc(-c3nc(COc4ccccc4)c(C)o3)cc2)cc1 | 89% (inactive) |
| Cc1oc2ccc(O)c(CN3CCCC(C)C3)c2c1C(=O)Nc1ccccc1 (centres undefined) | 91% (inactive) |

| Compound | survival |
| --- | --- |
| O=C(CCCCn1c(=O)c2ccccc2n(Cc2ccccc2Cl)c1=O)NCCc1ccccc1 | 132% (inactive) |
| Cc1ccc2cccc(NC(=O)c3ccc(-c4cc(Cl)ccc4Cl)o3)c2n1 | 71% (inactive) |
| Cn1c(COc2ccccc2Br)nc2ccccc21 | 106% (inactive) |
| COc1ccc(-c2nn3c(-c4ccc(OC)cc4)nnc3c3ccccc23)cc1 | 73% (inactive) |
| Cc1nn2c(=O)cc(COC(=O)c3ccccc3NC(=O)C(C)C)nc2s1 | 74% (inactive) |
| Cc1sc2nc(SCC(=O)N(CCO)CCO)n(C3CCCCC3)c(=O)c2c1C | 106% (inactive) |
| Cc1ccc2[nH]cc(C(c3ccccc3)c3ccc(Cl)s3)c2c1 (centres undefined) | 18% (inactive) |
| COc1ccccc1CNC(=O)CCC1N=C2c3ccccc3N=C(SCC(=O)NCCc3ccccc3)N2C1=O (centres undefined) | 129% (inactive) |
| COc1ccc(-c2noc(CCC(=O)NCc3ccc(C)cc3)n2)cc1 | 94% (inactive) |
| CCOc1ccc(NC(=O)C(CC)n2c(=O)c(-c3ccccc3NC(C)=O)nc3ccccc32)cc1 (centres undefined) | 64% (inactive) |
| COc1cc(OC)c(NC(=O)CN(C)S(=O)(=O)c2ccc3c(c2)CCCC(=O)N3)cc1Cl | 1% (active) |
| COC(=O)c1ccc(NC(=O)CCn2cccn2)cc1 | 88% (inactive) |
| CCC(Sc1nncn2c1cc1occc12)C(=O)Nc1ccc(C)c(Cl)c1 (centres undefined) | 44% (inactive) |
| CCc1ccc(CNc2nc3nc(C)c(Cc4ccccc4)c(=O)n3[nH]2)cc1 | 93% (inactive) |
| COc1ccc(CC(=O)Nc2ccc(-c3nc4ccccc4s3)c(C)c2)cc1OC | 10% (active) |
| CC(=O)c1ccc(NC(=O)CCn2nc(C)c(S(=O)(=O)N3CCC(C)CC3)c2C)cc1 | -6% (active) |
| CCOC(=O)Cn1c(=O)n(-c2ccccc2OC)c2nc(-c3cccc(F)c3)nc(C(N)=O)c21 | 57% (inactive) |
| CCCOc1ccc(Cn2c(=O)sc3ccccc32)cc1 | -4% (active) |
| COc1ccc2c(c1)N(C)/C(=C1/SC(=S)N(C)C1=O)S2 | 122% (inactive) |
| O=C(Cn1c(=O)n(Cc2ccccc2)c(=O)c2sc3ccccc3c21)NCc1ccccc1Cl | 125% (inactive) |
| Cc1cccc(NS(=O)(=O)c2ccc3nc(-c4ccccc4)[nH]c3c2)c1C | 129% (inactive) |
| Cc1ccc(CNC(=O)c2cc3ccc4cccnc4c3[nH]2)cc1 | 0% (active) |
| Cc1ccc(-c2cc(C(=O)Oc3ccccc3)c3cc(C)ccc3n2)cc1 | 65% (inactive) |
| COC(=O)c1ccc([C@H]2Nc3ccc(S(=O)(=O)Nc4ccc(F)cc4)cc3[C@H]3C=CC[C@H]32)cc1 | 69% (inactive) |
| CCC(C(=O)NCc1cc(OC)ccc1OC)n1nc(C)c2sc3ccccc3c2c1=O (centres undefined) | 87% (inactive) |
| Cc1nn(-c2nc(-c3ccc(F)cc3)cc(C(F)(F)F)n2)c(C)c1Cl | -2% (active) |

| Compound | survival |
| --- | --- |
| O=C(CN1CCCN(Cc2ccccc2Cl)S1(=O)=O)NCc1ccccc1 | 78% (inactive) |
| COC(=O)c1ccccc1NC(=O)CSc1nc2ccsc2c(=O)n1CCC(C)C | 78% (inactive) |
| Cc1ccc(C(=O)Nc2sc3c(c2C(=O)NCc2ccco2)CCC(C(C)(C)C)C3)cc1 (centres undefined) | 70% (inactive) |
| Cc1cccc(N2CCN(C(=O)C3CCN(Cc4nc(-c5ccc(Cl)cc5)oc4C)CC3)CC2)c1C | 47% (inactive) |
| COc1ccc2cc(CNc3ccccc3)c(=O)n(CC(=O)Nc3ccc(C)cc3C)c2c1 | -2% (active) |
| COC(=O)c1ccccc1NC(=O)CCc1c(C)nc2c(c(C)nn2-c2ccccc2)c1C | 117% (inactive) |
| Cc1ccc2c(c1)N(C(=O)c1ccc(F)cc1)C(C)(C)CC2(C)c1ccccc1 (centres undefined) | 43% (inactive) |
| Cc1ccc(CNS(=O)(=O)c2cc3c(cc2Cl)NC(=O)CO3)o1 | 124% (inactive) |
| COc1ccc(OCCCn2c(=O)oc3ccc(C)cc32)cc1 | 2% (active) |
| Cc1ccc2nc(CSc3nnc(NC(=O)COc4ccccc4F)s3)cc(=O)n2c1 | 81% (inactive) |
| CCC(C)n1c(SCC(=O)Nc2ccccc2C(=O)OC)nc2ccsc2c1=O (centres undefined) | -1% (active) |
| CCN(C(=O)/C=C/c1cc(OC)c(OC)c(OC)c1)C1CCCCC1 | 107% (inactive) |
| CC(=O)Nc1ccc(N2CCN(Cc3ccccc3)CC2)cc1 | 106% (inactive) |
| C=CCN(CC=C)C(=S)Nc1ccc2nc(C)c(C)nc2c1 | 110% (inactive) |
| Cc1ccc2c(CNCCc3ccc(Cl)cc3)c(C(=O)O)n(Cc3ccc(F)cc3)c2c1 | 4% (active) |
| COc1cccc(NC(=O)c2c(C)nn(-c3cccc(C)c3)c2-n2cccc2)c1 | 0% (active) |
| COC(=O)CCc1sc(Nc2ccc(OC)cc2)nc1-c1ccc(OC)cc1 | 77% (inactive) |
| N#CSc1ccc2nc(N)sc2c1 | 93% (inactive) |
| COc1ccc(-c2nn(C)c3sc(C(=O)NCCN(C)C)cc23)cc1OC | 82% (inactive) |
| CC(C)OCCCN(Cc1ccco1)C(=O)c1cc2c(s1)-c1ccccc1OC2 | 9% (active) |
| CN(C)C(=O)CN(C#N)c1nc(Cl)nc(N(C)C)n1 | 110% (inactive) |
| Cc1cccc(N2C(=O)C(CC(=O)Nc3cccc(F)c3)N(CCc3ccncc3)C2=O)c1 (centres undefined) | 84% (inactive) |
| CCn1cnc2cc(NCc3ccc(N(C)C)cc3)ccc21 | 94% (inactive) |
| C=CCc1ccccc1OCCSc1nc(-c2ccccc2F)nc2cc(=O)[nH]n12 | 80% (inactive) |
| CCSc1oc(-c2ccco2)nc1S(=O)(=O)c1ccc(Br)cc1 | 65% (inactive) |
| Cc1ccc(NS(=O)(=O)c2ccc3nc(-c4ccccc4)[nH]c3c2)c(Br)c1 | 63% (inactive) |
